From PubChem BioAssay (NCATS) come the findings set out here.

Results filed as inconclusive are left out. Entries that show only a call come without a potency. Active and inactive are the calls of the source. The call rests on the fitted dose curve; in most records, active means well fitted inhibition curve with a large enough effect; inconclusive means small, poorly fitted or top-dose-only effect; inactive means flat fitted curve, though single readings scatter.

The nature of this assay: High Content Imaging Cell-Based qHTS for Inhibitors of the mTORC1 Signaling Pathway in MEF (Tsc2-/-, p53-/-) Cells (AID 2666).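 Further: percent of cells scored positive for phospho-rpS6 Ser235/236 immunostaining by imaging.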 The conditions noted are these: series mostly up to 38.3 µM. An excerpt:
NIH Molecular Libraries Probe Production Centers Network [MLPCN]
NIH Chemical Genomics Center [NCGC]
Assay Submitter (PI): Blenis, John; Hoffman, Greg; Harvard University
NCGC Assay Overview: Thee mammalian target of rapamycin (mTOR) is an intracellular serine/threonine kinase Aberrant regulation of mTOR signaling plays a causative role in a number of human diseases, including cancer, benign tumors such as lymphangioleiomyomatosis (LAM) and Tuberous Sclerosis Complex (TSC), and metabolic diseases such as diabetes and obesity. This project aims to identify inhibitors of ribosomal protein S6 (rpS6) phosphorylation. The phosphorylation of rpS6 is a key event downstream of mTOR activation. The assay uses a phospho-specific antibody of phospho-rpS6 to detect inhibitors of mTOR activation. Mutations in the Tsc1 and Tsc2 genes are the underlying genetic lesions responsible for TSC, causing constitutive activation of the mTORC1 pathway and leading to profound effects on cell metabolism. Aberrant metabolism in cancer has recently received significant attention as a target to develop therapeutic agents in the treatment of cancer1. As Tsc2-/- cells have lost the ability to respond to energy and growth factor deprivation, these cells are unable to properly down regulate cellular biosynthetic processes in response to metabolic stress, and are thus extremely sensitive to glucose deprivation-induced death.2 A central goal of this project is to explore the unique cell survival and metabolic properties of cells with Tsc1 or Tsc2 by screening for compounds that selectively target the Tsc2-/- MEFs by screening both Tsc2-/- and WT MEF cell lines. We hope to better understand these aspects of TSC physiology in order to exploit them for therapeutic benefit.
NCGC IN Cell Assay Protocol:
For quantitative high throughput analysis of mTORC1 signaling, we developed a cell-based assay for immuno-fluorescence based detection of rpS6 phosphorylation on the Acumen Explorer that will be used a platform for the primary small molecule screen. Mouse embryonic fibroblasts (MEFs) are cultured in 1536-well plates using DMEM + 10% FBS. Twenty-four hrs after plating, test compounds (solubilized in DMSO) are delivered and incubated with the cells for 24 hrs at 37 degree Celsius. Following the incubation, media with compound is aspirated and the cells are fixed in 4% paraformaldehyde (PFA) containing PBS + 0.2% TX-100. Next, PFA is aspirated, cells are washed two times with PBS plus 0.2% TX-100 and the cells are blocked for 1 hr at room temperature (blocking buffer: LiCOR Blocking Buffer plus 0.2% TX-100). This is followed by aspiration and staining with Alexa-488 conjugated-phospho-rpS6 Ser235/236 antibody for 2 hours at room temperature (Cell Signaling Technology # 4803, 1:50 dilution in blocking buffer). Cells are washed two times with PBS plus 0.2% TX-100, and stained with 10 uM propidium iodide (PI) for 20-25 minutes for cell number measurement (1:500 dilution of Hoescht staining is also added for IN Cell imaging). Active wells which are selected (based on Acumen results) are imaged on the IN Cell 1000 (GE Healthcare) using the D360/40X and HQ480/40X excitation filters for the Hoechst and Alexa-488 cytoplasmic stains, respectively. The fluorescence emission filters used were HQ460/40M and HQ535/50M for the Hoechst and Alexa-488 cytoplasmic stains, respectively. The normalized phospho-S6 staining is calculated as the ratio of […] for the single concentration rapamycin control ([…] nM) and DMSO columns. […] Inhibition of the pathway is defined based on the normalized phospho-S6 intensity in rapamycin treated cells. Each treatment is reported as the % positive cells in the well, where thresholds are defined by selecting wells with the highest and lowest signal and differentiating between the % non-active and % active populations. […]
On the technique in general: In qHTS, concentration-response curves come from the screen itself.
Turning to `CNc1ncnc2c1ncn2[C@H]1C[C@H](OP(=O)(O)O)[C@@H](COP(=O)(O)O)O1`, the Potency entry was “inactive”.
The result for `NC1(C(=O)O)CC1` reads “inactive”; that for `CN1Cc2sccc2C(c2ccc(O)c(O)c2)C1` (stereo not given), “inactive”.
With `C=C1C(=O)O[C@@H]2[C@H]3O[C@]3(C)CCC=C(C)CC[C@@H]12`, the Potency result was “inactive”.
The result for `CCC1(O)CC2CN(CCc3c([nH]c4ccccc34)[C@@](C(=O)OC)(c3cc4c(cc3OC)N(C)C3[C@]45CCN4CC=C[C@@](CC)([C@@H](OC(C)=O)[C@]3(O)C(=O)OC)[C@H]45)C2)C1` (stereo not given in full) reads “inactive”.
With `CC#CCOC(=O)c1c(C)nc2sc3c(c2c1N)CCC(O)C3` (stereo not given) the entry was “inactive”.
With `COc1ccccc1N1CCN(CCCCN2C(=O)c3ccccc3C2=O)CC1`, the Potency result was “inactive”.
With `C[C@](Cc1ccc(O)c(O)c1)(NN)C(=O)O` the entry was “inactive”; with `NC1CCN(O)C1=O` (stereo not given), “inactive”; with `CCCn1c(=O)c2[nH]c(C3CCCC3)nc2n(CCC)c1=O`, “inactive”.
The result for `NCCNS(=O)(=O)c1cccc2c(Cl)cccc12` reads “inactive”; that for `O=C(O)c1cc2cc(F)ccc2[nH]1`, “inactive”; that for `C#CCn1c(=O)c2c(ncn2C)n(C)c1=O`, “inactive”.
With `CC[n+]1c(/C=C/C=C2/N(C)c3ccccc3C2(C)C)sc2ccccc21` the entry was “inactive”.
In the case of `CCCC[C@@]1(C2CCCC2)Cc2cc(OCC(=O)O)c(Cl)c(Cl)c2C1=O`, the Potency result was “inactive”.
With `NC(=O)CC[C@H](N)C(=O)O` the entry was “inactive”; with `CC1=C(C(=O)O)N2C(=O)[C@@H](NC(=O)C(N)C3=CCC=CC3)[C@H]2SC1` (stereo not given in full), “inactive”; with `CCCC(=O)NCCc1c2n(c3ccc(OC)cc13)CCCc1ccccc1-2`, “inactive”.
For `N=C(N)c1ccc(N)cc1`, the Potency entry was “inactive”.
With `[N-]=[N+]=Nc1ccc(C(=O)CSC[C@H](NC(=O)CC[C@H](N)C(=O)O)C(=O)NCC(=O)O)cc1` the entry was “inactive”; with `C#CC(N)CCC(=O)O` (stereo not given), “inactive”.
The result for `CSC(N)=NCCC[C@H](N)C(=O)O` reads “inactive”; that for `NCCS(=O)O`, “inactive”.
With `Nc1nc2c(cnn2CCc2ccccc2)c2nc(-c3ccco3)nn12` the entry was “inactive”; with `N=C(N)SCCN`, “inactive”; with `Cc1cc2c(cc1Cl)N(C(=O)Nc1ccnc3ccccc13)CC2`, “inactive”.
With `COc1ccc2c(c1)CCC1C2CC[C@@]2(C)C1CC[C@@H]2NCCCCCCN1C(=O)C=CC1=O` (stereo not given in full), the Potency entry is “inactive”.
`O=C(O)C1CN(CCCP(=O)(O)O)CCN1` (stereo not given): the Potency entry was “inactive”.
With `Cn1c(=O)c2[nH]c(C3CCCC3)nc2n(C)c1=O` the entry was “inactive”; with `Cc1nc(N=Nc2ccc(S(=O)(=O)O)cc2S(=O)(=O)O)c(COP(=O)(O)O)c(C=O)c1O`, “inactive”.
On to `CC(=O)NNC(=O)N1Cc2ccccc2Oc2ccc(Cl)cc21`, for which the Potency result was “inactive”.
The result for `c1ccc(C2CN3CCSC3=N2)cc1` (stereo not given) reads “inactive”.
In the case of `CCc1ccc2c(-c3cccc(Cl)c3)nc(=O)n(CC)c2n1`, the Potency entry was “inactive”.
The result for `CCN(CC)CCCCCCCCOC(=O)c1cc(OC)c(OC)c(OC)c1` reads “inactive”; that for `CN(CC[C@@H](Oc1ccc(C(F)(F)F)cc1)c1ccccc1)CC(=O)O`, “inactive”; that for `C=CCn1c(=O)c2c(nc(-c3ccc(S(=O)(=O)O)cc3)n2C)n(C)c1=O`, “inactive”.
The result for `COc1ccccc1N1CCN(CCCCNC(=O)c2ccc3ccccc3c2)CC1` reads “inactive”; that for `CCCOC(=O)c1c(-c2ccccc2)nc(CC)c(C(=O)SCC)c1CCC`, “inactive”.
The result for `C[C@H](O)C(=O)C1=Nc2c(nc(N)[nH]c2=O)NC1` reads “inactive”; that for `O=C(O)C1=CCNCC1`, “inactive”.
